From PubChem BioAssay
Shown are actives, neighbours in structure and some others; about 1.4% of the full set was active somewhere.
eLon inh: inhibits E. coli Lon protease. P0A9M0. purified E. coli Lon protease, fluorescence polarization. inhibition, % at 7.94 µM. 360,000 compounds, 0.42% hits; in the data active means inhibition above about 13%, passing the limit was not always enough;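 further: 0% = enzyme with probe and DMSO and 100% = no enzyme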
MCL1 BIM primary: disrupts human MCL1 binding to BIM-BH3 peptide; Q07820; GST-MCL1 / FITC-Bim-BH3 fluorescence polarization; inhibition, % at 10.9 µM; 320,000 compounds, 0.68% hits; AID 2057;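 active means inhibition above the mean inhibition of all tested compounds plus 3 SD, set per campaign, cut at about 40% in these data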;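 further: 0% = DMSO wells and 100% = unlabeled Bim-BH3 peptide control; higher means more loss of mP so more displacement of Bim peptide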
EBV gp42 block: inhibitors of Epstein-Barr virus glycoprotein 42 | 220,000 compounds, 0.42% hits | Fluorescence polarization binding assay, mP read-out | Q1HVG2 | AID 1085 | inhibition, % (tested at 21.74 µM); in the data active means inhibition above about 50%
Bcl-xL primary: blocks human Bcl-xL binding to Bim BH3 peptide | Q07817 | GST-Bcl-xL / FITC-Bim BH3 peptide fluorescence polarization | inhibition, % at 10.9 µM | 320,000 compounds, 0.7% hits | AID 2129;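 active means inhibition above the mean of all tested compounds plus 3 SD, cutoff set per campaign, cut at about 30% in these data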;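 further: 0% = DMSO wells and 100% = unlabeled Bim-BH3 peptide competitor; inhibitors lower millipolarization by displacing the labeled peptide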
MEX-5 binding: C. elegans MEX-5 TCR-2 RNA binding activity. Q9XUB2. MEX-5/FITC-TCR2 RNA binding, fluorescence polarization; stronger effect = lower value. activity score (negative = inhibition of binding), % at 10 µM. 300,000 compounds, 0.38% hits;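 active means inhibition past about -25% in most replicates, and total fluorescence under double the plate's negative control median, limit read from the data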;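 further: 0% = DMSO and -100% = 5 µM competing unlabeled TCR2 RNA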
Target sequence (Q9XUB2 whole entry, looked up): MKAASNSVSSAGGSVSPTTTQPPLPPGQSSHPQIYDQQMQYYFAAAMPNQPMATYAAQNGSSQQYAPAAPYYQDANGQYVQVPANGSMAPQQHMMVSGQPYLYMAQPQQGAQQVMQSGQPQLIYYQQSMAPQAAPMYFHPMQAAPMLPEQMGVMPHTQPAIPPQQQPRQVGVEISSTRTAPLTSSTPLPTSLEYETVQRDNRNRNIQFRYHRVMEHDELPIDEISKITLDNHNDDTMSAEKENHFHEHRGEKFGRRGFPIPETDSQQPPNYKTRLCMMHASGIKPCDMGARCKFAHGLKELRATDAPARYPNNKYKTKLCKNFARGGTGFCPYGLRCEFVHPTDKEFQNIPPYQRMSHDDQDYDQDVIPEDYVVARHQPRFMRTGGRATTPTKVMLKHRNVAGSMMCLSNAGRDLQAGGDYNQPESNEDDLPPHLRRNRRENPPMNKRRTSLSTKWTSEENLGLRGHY
GLD-1 RNA inh: GLD-1-TGE RNA interaction inhibition (C. elegans) | inhibition, % at 5.96 µM | 320,000 compounds, 0.44% hits | Q17339 | purified GLD-1 + fluorescein TGE RNA, fluorescence polarization;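 active means percent inhibition above a per-plate cutoff, the plate mean of test compounds plus 3 SD, cut at about 30% in these data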;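 further: 0% = DMSO wells with GLD-1 and probe and 100% = wells lacking GLD-1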
Starred values were filed as active, the others as inactive; i = inactive; · = not tested or not shown.

SMILES | eLon inh | MCL1 BIM primary | EBV gp42 block | Bcl-xL primary | MEX-5 binding | GLD-1 RNA inh
Cn1c(SCC(=O)Nc2ccc3c(c2)OCO3)nnc1C(F)(F)F | -2 | · | · | · | · | -1
N=c1c(S(=O)(=O)c2ccccc2)cc2c(=O)n3ccccc3nc2n1Cc1cccnc1 | 1 | -3 | · | 7 | -42* | -4
O=C(/C=C/c1ccco1)NC(=S)NNC(=O)c1ccco1 | -3 | 13 | -16 | 5 | -26* | 0
O=C(CNS(=O)(=O)c1ccccc1)OCc1cccc([N+](=O)[O-])c1 | -3 | -2 | -7 | 38* | 2 | 5
Cc1cccc2sc(NNC(=O)c3cc(=O)c4ccccc4o3)nc12 | -9 | -13 | -15 | 4 | -79* | -8
COc1ccc(CC(=O)NC2CCS(=O)(=O)C2)cc1 (centres undefined) | -4 | 1 | · | 1 | 1 | 3
O=C(O)c1ccccc1C(=O)Nc1ccc(-n2nc(C(F)(F)F)cc2C(F)(F)F)cc1 | -5 | 9 | -6 | 0 | -3 | 2
COC(=O)c1ccc(C(=O)OC)c(NC(=S)N2CCC(C(N)=O)CC2)c1 | -5 | 1 | -3 | 10 | 1 | 2
O=C1NCCCC2c3cc(O)c4ccccc4c3OC12N1CCCCC1 (centres undefined) | · | 57* | -17 | 52* | · | 27
COc1ccc(C(O)(CC(C)C)C(CN2CCOCC2)c2ccccc2)cc1 (centres undefined) | -5 | 0 | · | 47* | 0 | 4
Cc1c(O)c(=O)n(-c2ccccc2)n1C | -11 | 7 | · | 2 | · | 3
O=C(Cn1cc2c(n1)CCCC2)NCc1cccs1 | 6 | 0 | -19 | 2 | -2 | 10
Cc1ccc2cccc(NC(=S)NC(=O)c3ccccc3)c2n1 | -13 | 9 | -8 | 5 | 2 | 5
CCOCc1nc(N)nc(N)c1-c1cccc(Cl)c1 | -1 | · | · | · | · | ·
CC1(C)CC(=O)C=C(NNC(=O)c2cccnc2)C1 | 31 | 17 | 0 | 19 | -11 | 81*
O=C(CSC1=NS(=O)(=O)c2ccccc2N1)N1CCCCC1 | -6 | 5 | · | 4 | 1 | 2
CC(NC(=O)COC(=O)CNS(=O)(=O)/C=C/c1ccccc1)c1ccccc1 (centres undefined) | 10 | 1 | · | -1 | · | 6
O=c1cc(CN2CCN(c3ccc(F)cc3)CC2)nc2sccn12 | -6 | 34 | 24 | 34* | -12 | 24
Cc1ccc(C)n1-c1sccc1C(=O)O | 6 | · | 10 | · | -36* | ·
CN(Cc1ccccc1)C(=O)c1ccc2nc([C@H]3C[C@H](O)[C@@H](CO)O3)[nH]c2c1 | -1 | · | · | · | · | ·
CCOc1ccc(NC(=O)CCC(=O)NNC(=O)COc2ccccc2C)cc1 | -6 | 5 | 8 | 6 | -3 | 1
Cc1ccc(N=C2NC(=O)/C(=C/c3cn(C)c4ccccc34)S2)cc1C | i | -112 | 82* | -67 | · | -80
Fc1ccc(N=c2ssnc2Cl)c(F)c1 | 0 | 7 | -21 | 3 | -30* | 9
Oc1ccc(N=Nc2n[nH]c(-c3ccccc3)n2)cc1 | -10 | -2 | -7 | 2 | -37* | -12
CCCCc1ccc(/C=C2\C(=O)ON=C2c2ccccc2)s1 | -4 | 8 | -19 | 4 | -33* | 5
C=CCN1CC(c2nc3ccccc3n2CCOc2ccccc2)CC1=O (centres undefined) | -5 | 2 | 58* | -1 | 3 | 7
O=C(Nc1ccc2[nH]c3c(c2c1)CCCC3)c1ccco1 | 10 | 40* | 68* | 52* | 3 | 30
CC1CCCCC1NC(=O)COC(=O)CN1C(=O)c2ccccc2C1=O (centres undefined) | -2 | -2 | · | -4 | · | 4
